Assay outcomes deposited in PubChem BioAssay by several laboratories.
Rows were chosen to be rich in hits. Some 4.7% of all compounds tested hit in one or more screens of this group.
Efflux pump inh = antifungal efflux pump inhibition, Nile Red retention | S. cerevisiae Candida pump triplex | inhibition, % at 10 µM | 330,000 tested, 0.44% active | AID 485275;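 active = plate passing quality check with inhibition over a set limit, or well fluorescence over plate mean plus 4 SD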;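 also: Nile Red retained in pooled yeast measured as flow cytometry median fluorescence; higher means more Nile Red kept so more efflux inhibition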
eIF4H inh = inhibitors of RNA binding by human eIF4H; eIF4H fluorescence polarization binding assay; 290,000 tested, 0.94% active; Q15056; inhibition, % at 35 µM;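 also: calls also rest on retests at 20 µM and on dose response follow-up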
ALR inh = inhibitors of human sulfhydryl oxidase ALR; purified ALR, DTT oxidation, H2O2 HRP-luminol luminescence; P55789; 290,000 tested, 3.8% active; inhibition, % (test concentration not listed);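 active = mean replicate inhibition above about 79%, with every replicate also reaching it, limit read from the data; inconclusive = only one of the two criteria met; inactive = mean below limit and not every replicate reaching it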
Target sequence (P55789 whole entry, looked up): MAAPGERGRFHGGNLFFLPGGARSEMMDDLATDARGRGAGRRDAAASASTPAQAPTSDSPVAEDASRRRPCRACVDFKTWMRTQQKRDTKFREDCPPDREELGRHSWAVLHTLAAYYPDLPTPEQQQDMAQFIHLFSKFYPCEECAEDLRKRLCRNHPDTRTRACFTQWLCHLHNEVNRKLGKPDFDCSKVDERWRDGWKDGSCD
UBC9 SUMO inh = blocks human SUMOylation mediated by UBC9; inhibition, % at 35 µM; HTRF SUMOylation assay, SAE1/SAE2 + UBC9, in vitro; 290,000 tested, 0.36% active; P63279; in the data active = inhibition above about 50%, passing the limit was not always enough; inconclusive = no clear call, values can overlap the other calls
Target sequence (P63279 whole entry, looked up): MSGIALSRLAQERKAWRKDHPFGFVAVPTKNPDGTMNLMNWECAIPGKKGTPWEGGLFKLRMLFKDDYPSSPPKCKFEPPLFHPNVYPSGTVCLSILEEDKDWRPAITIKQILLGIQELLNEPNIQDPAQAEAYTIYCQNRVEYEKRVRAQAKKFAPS
MLLE-PAM2 inh = inhibitors of microRNA-mediated deadenylation, human PABP1 MLLE binding; inhibition, % at 20 µM; 360,000 tested, 0.36% active; GST-MLLE / FITC-PAM2 fluorescence polarization; in the data active = inhibition above about 35%, passing the limit was not always enough
PABP FP inh = PABP-poly(A) binding inhibition | 290,000 tested, 1% active | inhibition, % at 35 µM | AID 2014 | PABP-poly(A) RNA binding, fluorescence polarization;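 also: calls also rest on retests at 20 µM and on dose response follow-up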
Of the large screens only hits and unclear results are named; the others gave an inactive call. Unless noted, no rule for the calls is given here.

Cc1ccc(CNC(=O)CSc2nccn(-c3ccc(C)c(F)c3)c2=O)cc1	ALR inh 98.5, MLLE-PAM2 inh 40.9 (no result: eIF4H inh, UBC9 SUMO inh, PABP FP inh)
CNc1ncnc2c1ncn2[C@H]1CN(Cc2cccs2)C[C@@H](CO)O1	none (no result: Efflux pump inh, eIF4H inh, ALR inh, UBC9 SUMO inh, PABP FP inh)
COc1ccc(CSc2ccc(S(=O)(=O)N3CCCC3)cn2)cc1F	none (no result: Efflux pump inh, eIF4H inh, ALR inh, UBC9 SUMO inh, PABP FP inh)
C/C(=N\Nc1nc(Cl)c(Cl)cc1Cl)c1ccc(S(=O)(=O)NCc2ccco2)cc1	none
CCCn1c(/C=C/c2cc[n+](C)cc2)nc2ccccc21	UBC9 SUMO inh inconclusive, PABP FP inh 88
CN(Cc1ccc(OC(F)F)cc1)C(=O)/C=C/c1ccc(S(=O)(=O)N2CCOCC2)cc1	none (no result: eIF4H inh, ALR inh, UBC9 SUMO inh, PABP FP inh)
Cc1cc(=O)oc2cc(OCCSCCN3CCCCC3)ccc12	ALR inh 99
O=C(COc1ccc(F)cc1)Nc1nc(-c2cccnc2)cs1	none (no result: Efflux pump inh, eIF4H inh, ALR inh, UBC9 SUMO inh, PABP FP inh)
O=C(NCc1cccs1)C1CCN(c2ccc(S(=O)(=O)N3CCOCC3)cc2Cl)CC1	none
COc1ccc(NC(=O)CN(C)C(=O)CSc2nc3ccccc3s2)cc1	ALR inh 98 (no result: eIF4H inh, UBC9 SUMO inh, PABP FP inh)
Cc1ccc(C)c(-n2cc[nH]c2=S)c1	none
O=C(O)c1cc(N/N=C/C=C/c2ccccc2[N+](=O)[O-])ccc1Cl	ALR inh 99
Cn1c(=O)c2sccc2n2c(CCCC(=O)NCc3ccco3)nnc12	none
CCOc1ccc(CCNC(=O)c2cc([N+](=O)[O-])ccc2N2CCOCC2)cc1OCC	none
CC1=NN(c2ccc(C)c(C)c2)C(=O)/C1=C/c1ccc2c(c1)n(C)c(=O)n2C	UBC9 SUMO inh 85.4
O=C(NC1CCCC1)C(c1cccnc1)N(Cc1ccccc1F)C(=O)c1csnn1 (stereo not given)	none
Cc1[nH]c2ccccc2c1C(c1ccccn1)c1c(C)[nH]c2ccccc12	eIF4H inh 55.2, PABP FP inh 60.8
O=S(=O)(c1ccc(Cl)cc1)N1CCN=C1SCc1cccnc1	ALR inh 97
c1ccc(Cc2nnc3sc(-c4ccncc4)nn23)cc1	MLLE-PAM2 inh 42
COc1ccc(Cl)cc1NC(=O)CN1CCCCCC1	none
CC(=O)C1=C(O)C(=O)N(Cc2ccccc2)C1c1cccs1 (stereo not given)	none
O=C(Nc1cccc(F)c1)N1CCc2nc(NCc3cccc(Oc4ccccc4)c3)ncc2C1	none (no result: Efflux pump inh, eIF4H inh, ALR inh, UBC9 SUMO inh, PABP FP inh)
c1ccc(-c2nnc(CN3CCN(c4ccccc4)CC3)o2)cc1	ALR inh 97.5, PABP FP inh inconclusive
CCC/C(O)=C1\C(=O)CC(C)(C)CC1=Nc1ccccc1O	ALR inh 87.2
Cc1[nH]n(-c2nc(-c3cccc([N+](=O)[O-])c3)cs2)c(=O)c1C	ALR inh 97
COC(=O)CCCC1=CC2=C(c3ccccc3)C(=O)C(C)(OC(=O)C3CCCC3)C(=O)C2=CN1CCc1ccccn1 (stereo not given)	none
O=C1CC(=O)c2c1cccc2[N+](=O)[O-]	eIF4H inh 65, PABP FP inh 53 (no result: Efflux pump inh, ALR inh, MLLE-PAM2 inh)
CN(C)CCCNc1c2c(nc3ccccc13)CCC2	PABP FP inh 60
COc1ccc(C)cc1Nc1c2c(nc3ccccc13)CCC2	ALR inh inconclusive
N#C/C(=C\c1cccnc1)C(=O)Nc1ccccc1	none
C(=N\N(Cc1ccccc1)c1ccccc1)/c1cccnc1	none
O=C1C=CC(=O)N1c1ccc(Nc2ccccc2)cc1	MLLE-PAM2 inh 41 (no result: Efflux pump inh, eIF4H inh, ALR inh, UBC9 SUMO inh, PABP FP inh)
Cc1cnn(CCC(=O)NNC(=S)Nc2ccc(F)cc2)c1	ALR inh 82
COc1cccc(C(=O)Nc2ccc(C3CC3(Cl)Cl)cc2)c1 (stereo not given)	eIF4H inh active (no result: ALR inh)
S=c1nc(-c2cc(Cl)cc(Cl)c2)[nH][nH]1	ALR inh 98.2
CCOc1ccc(/C=C/C(=O)c2cc(Br)ccc(=O)c2O)cc1	ALR inh 96
CCOC(=O)c1ccc(N/C=C/C(=O)C(C)(C)C)cc1	none
CC(CCCN(C)C)C(Cc1ccccc1)c1ccccc1 (stereo not given)	none (no result: eIF4H inh, ALR inh, UBC9 SUMO inh, PABP FP inh)
CNC(=O)c1c(NC(=O)c2cccc(C)c2)sc2c1CCC2	ALR inh 95
CC(=O)Oc1ccc(-c2cccc(C(=O)N(C)c3ccc(O)cc3)c2)cc1	ALR inh 86
O=C(Nc1nnc(-c2ccccc2SCc2ccccc2)s1)Nc1ccccc1F	UBC9 SUMO inh 70.0
Nn1c(SCC(=O)Nc2cccc(Br)c2)nnc1C1CC1	none (no result: eIF4H inh, UBC9 SUMO inh, PABP FP inh)
COc1ccc(NC(=O)CSc2nc(=O)n(CCN(C)C)c3c2CCCC3)cc1	none (no result: eIF4H inh, UBC9 SUMO inh, PABP FP inh)
O=C(COC(=O)c1cc(S(=O)(=O)N2CCOCC2)ccc1F)NCc1ccc2c(c1)OCO2	none (no result: eIF4H inh, UBC9 SUMO inh, PABP FP inh)
CN(C)c1ccc(C(=S)N2CCNCC2)cc1	ALR inh 99
CCn1nnc2cc(C(=O)Nc3cc(OC)cc(OC)c3)ccc21	none (no result: eIF4H inh, ALR inh, UBC9 SUMO inh, PABP FP inh)
COc1ccccc1-c1cn[nH]c1-c1ccc(OCC(=O)NN)cc1O	ALR inh 95.1
C=CCc1c(C)nc(-c2ccccc2)nc1N/N=C/c1ccccc1	none
O=C(CN1CCN(c2ccccc2O)CC1)Nc1cccnc1Cl	ALR inh 98.7
NS(=O)(=O)c1cccc2c1c([N+](=O)[O-])cc1nc(O)c(O)nc12	MLLE-PAM2 inh 38 (no result: eIF4H inh, UBC9 SUMO inh, PABP FP inh)
CC(C)c1nc2n[nH]c(N)c2c2c1CSC(C)(C)C2	ALR inh 98
CCc1cccc(C)c1NC(=S)N(CCN(C)C)C(C)c1cccnc1 (stereo not given)	none
CCN(CC)c1ccc(NC(=O)OC)cc1	ALR inh 91.2
CN1CCN(c2ccc(Nc3ccnc4cc(Cl)ccc34)cc2)CC1	ALR inh 92
Cc1csc(NC(=O)c2cc(-c3ccco3)nc3ccccc23)n1	eIF4H inh 88, PABP FP inh 1.9
O=C1NCCCC2c3cc(O)c4ccccc4c3OC12N1CCCCC1 (stereo not given)	UBC9 SUMO inh 56 (no result: MLLE-PAM2 inh)
Cc1nnc(SCC(=O)NC(C)(C)C)n1NCc1ccc(N(C)C)cc1	ALR inh 81.5
COc1ccc(N2CCC(CNC(=O)Nc3ccc(OC)cc3OC)C2)cc1 (stereo not given)	ALR inh 85
CCn1c(O)c(/C=N/n2cnnc2)sc1=S	ALR inh 98
CCC1=C(c2ccc(OC)cc2)CCC(C(=O)O)C1C (stereo not given)	none (no result: Efflux pump inh, eIF4H inh, ALR inh, UBC9 SUMO inh, PABP FP inh)
CCCCCCCCCCCCN1[C@@H](CC(C)=O)c2cc(C(F)(F)F)ccc2S1(=O)=O	none (no result: Efflux pump inh, eIF4H inh, UBC9 SUMO inh, PABP FP inh)
Cc1cc(C(=O)NNc2c(Cl)cccc2Cl)no1	none
O=c1oc2ccccc2c(O)c1CN1CCCCC1	none
COc1ccccc1N1CCN(C2CCCN(C(=O)CCc3c(C)noc3C)C2)CC1 (stereo not given)	ALR inh 94
COC(=O)c1cccc(NC(=O)CSc2nc3cccnc3n2C)c1	ALR inh 98
CC1(C)CC(=O)C(C(C2=C(O)CC(C)(C)CC2=O)c2ccc(Br)s2)C(=O)C1 (stereo not given)	ALR inh 98
Cc1ccc(-c2noc(CCC(=O)Nc3cccc(C(=O)NC4CC4)c3)n2)cc1	none (no result: Efflux pump inh, eIF4H inh, ALR inh, UBC9 SUMO inh, PABP FP inh)
Cc1c(C(=O)OCC2CCCO2)[nH]c2c1C(=O)CC(c1ccco1)C2 (stereo not given)	eIF4H inh 90.1, PABP FP inh 42.8
Cc1cc(OCc2nc(N)nc(N)c2-c2ccc(Cl)c(Cl)c2)ccc1[N+](=O)[O-]	none (no result: Efflux pump inh, eIF4H inh, ALR inh, UBC9 SUMO inh, PABP FP inh)
Cc1cn2c(N)c(C=C3C=C(Cl)C(=O)C(Cl)=C3)c(=O)nc2s1	eIF4H inh inconclusive, PABP FP inh inconclusive (no result: Efflux pump inh, ALR inh)
